Experimental data from PubChem BioAssay (NCI).
This is part of a sample that, as a whole, favours compounds with a hit. Of some 83,000 tested, about 20% had one in any assay.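 A percent growth of 40 corresponds to 60% growth inhibition; 0 means no net growth; -100 means all cells died. Active threshold: below 10.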 Values without a mark were called inactive. Activity calls are given as the source filed them.

Legend:
Experiment in all cases: NCI-60 one-dose screen, 48 h (100 = growth as untreated, 0 = no growth, -100 = all killed)
Details in all cases: 10 µM unless noted
OVCAR-8 ovarian = tested on: OVCAR-8 ovarian
OVCAR-5 ovarian = tested on: OVCAR-5 ovarian
OVCAR-4 ovarian = tested on: OVCAR-4 ovarian
SK-OV-3 ovarian = tested on: SK-OV-3 ovarian
IGROV1 ovarian = tested on: IGROV1 ovarian
HS 578T breast = tested on: HS 578T breast
NCI/ADR-RES ovarian = tested on: NCI/ADR-RES ovarian
RPMI-8226 leukemia = tested on: RPMI-8226 leukemia
OVCAR-3 ovarian = tested on: OVCAR-3 ovarian

Row | Compound | growth (OVCAR-8 ovarian) | growth (OVCAR-5 ovarian) | growth (OVCAR-4 ovarian) | growth (SK-OV-3 ovarian) | growth (IGROV1 ovarian) | growth (HS 578T breast) | growth (NCI/ADR-RES ovarian) | growth (RPMI-8226 leukemia) | growth (OVCAR-3 ovarian)
1 | NC(=O)c1c(NC(=O)c2ccccn2)sc2c1CCC(=O)C2 | 14.2% | 21.5% | -7.1% (active) | 95.6% | 29.9% | 25.1% | 17.6% | – | –
2 | COc1ccc(Nc2ncc(Br)c(NCCCNC(=O)C3CCC3)n2)cc1 | 28.6% | – | -0.243% (active) | 10.6% | 14.5% | -15.7% (active) | 47.4% | 40.1% | –
3 | CCOC(=O)C(=CNc1ccccc1[N+](=O)[O-])C(=O)OCC | 101% | 96.4% | 110% | 110% | 107% | 98.6% | 101% | – | 105%
4 | COc1ccc(/C=C(\C#N)n2nnc3cc(F)c(F)cc32)c(OC)c1OC | 67.6% | – | 60.6% | 88.6% | – | 66.2% | 72.7% | 41.6% | 58.2%
5 | C=C(C)[C@@H]1CC[C@]2(CN)CC[C@]3(C)[C@H](CC[C@@H]4[C@@]5(C)CCC(N)[C@@](C)(CO)[C@@H]5CC[C@]43C)[C@@H]12 (stereo not given in full) | -72.9% (active) | – | – | -80.5% (active) | 67% | -37.1% (active) | 76.2% | -51.8% (active) | -75.9% (active)
6 | O=C1CSC(c2ccc(O)cc2)N1c1nnc(Cn2cnnc2)o1 (stereo not given) | – | 96.1% | 88.6% | 112% | 104% | 64.7% | 92.2% | 62% | 15.2%
7 | NC(=O)CC1(O)C=C(Br)C(=O)C(Br)=C1 | 95.9% | 70.2% | – | 99.1% | – | – | – | -31.3% (active) | -9.94% (active)
8 | CC(/C=N/NC(=O)c1cc(-c2ccco2)[nH]n1)=C\c1ccccc1 | – | 96.9% | 99.6% | 97.4% | 107% | – | 97.8% | 84.7% | 107%
9 | C=C(CNCCc1ccc(O)cc1)[C@@H]1CC[C@]2(COC3CCCCO3)CC[C@]3(C)[C@H](CC[C@@H]4[C@@]5(C)CCC(NCCO)C(C)(C)[C@@H]5CC[C@]43C)[C@@H]12 (stereo not given in full) | -85.1% (active) | -93.1% (active) | – | -48.9% (active) | -83.9% (active) | -51.5% (active) | -79.3% (active) | -56.8% (active) | -94.4% (active)
10 | Cc1cnc(Nc2ccc(OCCN3CCCC3)cc2)nc1NCc1ccco1 | 95.1% | 78.1% | 59.4% | 108% | 71% | 80.3% | 101% | – | 82.7%
11 | C=C1c2c(C)nn(-c3ccc(O)cc3)c2N(C)C23C[C@@H]1C1(C)c4c(C)nn(-c5ccc(O)cc5)c4N(C)C(C)(C[C@H]12)C3 (stereo not given in full) | 27.8% | 85.8% | 32.2% | 37.7% | 63.2% | 52.4% | 47.4% | – | –
12 | O=c1[nH]c(=O)n(C2CC(O)C(CO)O2)cc1CO (stereo not given) | 99.9% | 29.7% | 107% | 107% | 124% | – | 4.34% (active) | – | 113%
13 | CCCc1nc2ccccn2c1Nc1ccc(C(=O)NO)cc1 | 78% | – | 91.1% | 80.9% | 111% | 94.6% | 84.6% | 76.3% | 99.1%
14 | COc1ccc(/C(C)=C(\c2ccc(Cl)cc2)c2ccc(OCCN3CCCC3)cc2)cc1F | 48.7% | 46.6% | 32.3% | 58.6% | 38.1% | 30% | 51.6% | – | 35.2%
15 | C=C(CNCCc1ccc(O)cc1)[C@@H]1CC[C@]2(COC3CCCCO3)CC[C@]3(C)[C@H](CC[C@@H]4[C@@]5(C)CCC(N)C(C)(C)[C@@H]5CC[C@]43C)[C@@H]12 (stereo not given in full) | -61.6% (active) | -90.6% (active) | – | -95.1% (active) | -82.1% (active) | -49.5% (active) | -67.1% (active) | – | -87% (active)
16 | CC(C)n1nc(C#Cc2cccc3cc(-c4cccc(C(F)(F)F)c4)ncc23)c2c(N)ncnc21 | 41.1% | 86.1% | 78.8% | 91% | 72% | 65.2% | 82% | – | 91.2%
17 | O=C(CC12CC3CC(CC(C3)C1)C2)NCCOCCOCCOCCNC(=O)c1cc2c(o1)C(=O)c1ccccc1C2=O | 12.4% | – | -95.9% (active) | – | -10.8% (active) | – | -15% (active) | – | -42.9% (active)
18 | COc1ccc(-c2cc(-c3ccc(Nc4nc(Nc5ccccc5)nc(Nc5ccc(Cl)cc5)n4)cc3)nc(N)n2)cc1 | 79% | – | 56.5% | 119% | 39.2% | – | 69.3% | 50.5% | –
19 | CCOC(=O)C(O)C(O)(c1ccccc1)c1ccccc1 (stereo not given) | 108% | 90.4% | – | 97% | 100% | 108% | 102% | 106% | –
20 | Cc1cc(N2CCCCC2)nc(N(CCNc2ccnc3cc(Cl)ccc23)Cc2ccccn2)n1 | 52.8% | 68.2% | 41.6% | 60.5% | 31% | 53.5% | 50.4% | – | –
21 | CCOC(=O)c1c2c(c(C)n1C)-c1nn(Cc3ccc(OC)cc3)cc1CC2 | 100% | – | 71.2% | 109% | 111% | – | – | 77.8% | 108%
22 | CC(C)(C)CC(C)(C)Nc1c(-c2ccc(-c3ccccc3)cc2)nc2cnccn12 | 70.2% | 88.1% | – | 76.3% | 66% | 95.5% | 97.7% | 68.7% | –
23 | N=c1ccn2c(n1)OC1C(O)C(CO)OC12 (stereo not given) | 28.8% | 71.2% | 52.4% | 47% | 12.6% | 85.2% | 31.8% | – | –
24 | N#Cc1cnn2c(-c3ccc(Cl)cc3)nc(NC3CC3)nc12 | 102% | 93.9% | 87.2% | 107% | 89.4% | 101% | 98.8% | – | 101%
